Test results from PubChem BioAssay (NCATS).
Where “and” joins values, the source holds several entries; their conditions need not be identical. Equal entries are not always repeated. Records with an inconclusive call do not appear. Where a call stands in place of a potency, no number is given. Calls of active or inactive are those of the source. Unless noted, calls come from the whole dose curve.

Key:
[1] = Cell Viability - Hek293 (AID 427;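 active = compounds whose dose-response curve shows a full or clear partial loss of cell viability, called from curve shape rather than a numeric limit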;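 note: potency is the fitted concentration of half-maximal effect; cells exposed to compound for 40 hours at 37 °C before reading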); conditions: qHTS
How it was run: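 Luminescent ATP read-out (CellTiter-Glo, 20 min RT) after 40 hr compound exposure at 37 °C in complete medium. Signal normalized to DMSO (basal) and 100 uM tamoxifen (100% inhibition); concentration-response fitted with the standard Hill equation to give AC50.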

[2] = Cell Viability - MRC5 (AID 434); conditions: MRC5 lung fibroblast viability, qHTS;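 note: potency is the fitted concentration of half-maximal effect; potency reflects cytotoxicity seen as loss of intracellular ATP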
How it was run: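 qHTS cytotoxicity in human lung fibroblast MRC5 cells; 40 hr treatment, 37 °C; cellular ATP by luciferase luminescence; DMSO = 0%, 100 uM tamoxifen = 100% inhibition; Hill-fit AC50.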

[3] = Cell Viability - N2a (AID 540; active = well fitted curve in the direction sought with a large enough effect; an effect the other way counts as inactive or inconclusive;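 note: cells exposed to compound for 40 h at 37 °C; nearly all actives have a fitted effect of over 45% in size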); conditions: N2a mouse neuroblastoma cell viability; activity change, negative = cytotoxicity: at 92.2 µM (top of the series)
How it was run: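 Luminescent ATP signal (CellTiter-Glo, 20 min at room temperature) served as the viability read-out after N2a cells were treated with compounds for 40 hours at 37 °C. Concentration-response data were fitted to the Hill equation for AC50.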

[4] = Cell Viability - H-4-II-E (AID 543; active = well fitted curve in the direction sought with a large enough effect; an effect the other way counts as inactive or inconclusive; note: nearly all actives have a fitted effect of over 35% in size); conditions: H-4-II-E rat hepatoma viability; series mostly up to 92.2 µM
How it was run: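 Luminescent ATP signal (CellTiter-Glo) served as the viability read-out, with cytotoxicity seen as a concentration-dependent ATP drop. Cells were treated for 40 hours in complete medium. AC50 values derive from Hill-equation modelling.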

[5] = MultiTox-Fluor Cytotoxicity Assay - LYMP1-002 - Dead Cells (AID 960; active = well fitted curve in the direction sought with a large enough effect; an effect the other way counts as inactive or inconclusive; note: nearly all actives have a fitted effect of over 60% in size); conditions: LYMP1-002 lymphoblastoid cells, dead-cell protease fluorescence; series mostly up to 46.1 µM
How it was run: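 LYMP1-002 cells 2500/well; 5 hr 37 C pre-incubation; compound 16 hr 37 C; MultiTox-Fluor reagent 60 min RT; dead-cell fluor Ex/Em 485/520. Norm. to DMSO (0%) vs 15 uM tetraoctylammonium bromide (100%); Hill AC50.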

[6] = biological target: Glucocorticoid receptor (Homo sapiens) (UniProt P04150); test: qHTS assay for small molecule agonists of glucocorticoid receptor signaling (AID 588532; active = well fitted curve in the direction sought with a large enough effect in the signal ratio, with a control signal flat; the % refers to the signal ratio); conditions: HeLa MMTV-bla, beta-lactamase ratio, agonist, 18 h; stronger effect = higher value; percent of dexamethasone control, DMSO zero
Sequence of Glucocorticoid receptor (Homo sapiens) (P04150 whole entry, looked up): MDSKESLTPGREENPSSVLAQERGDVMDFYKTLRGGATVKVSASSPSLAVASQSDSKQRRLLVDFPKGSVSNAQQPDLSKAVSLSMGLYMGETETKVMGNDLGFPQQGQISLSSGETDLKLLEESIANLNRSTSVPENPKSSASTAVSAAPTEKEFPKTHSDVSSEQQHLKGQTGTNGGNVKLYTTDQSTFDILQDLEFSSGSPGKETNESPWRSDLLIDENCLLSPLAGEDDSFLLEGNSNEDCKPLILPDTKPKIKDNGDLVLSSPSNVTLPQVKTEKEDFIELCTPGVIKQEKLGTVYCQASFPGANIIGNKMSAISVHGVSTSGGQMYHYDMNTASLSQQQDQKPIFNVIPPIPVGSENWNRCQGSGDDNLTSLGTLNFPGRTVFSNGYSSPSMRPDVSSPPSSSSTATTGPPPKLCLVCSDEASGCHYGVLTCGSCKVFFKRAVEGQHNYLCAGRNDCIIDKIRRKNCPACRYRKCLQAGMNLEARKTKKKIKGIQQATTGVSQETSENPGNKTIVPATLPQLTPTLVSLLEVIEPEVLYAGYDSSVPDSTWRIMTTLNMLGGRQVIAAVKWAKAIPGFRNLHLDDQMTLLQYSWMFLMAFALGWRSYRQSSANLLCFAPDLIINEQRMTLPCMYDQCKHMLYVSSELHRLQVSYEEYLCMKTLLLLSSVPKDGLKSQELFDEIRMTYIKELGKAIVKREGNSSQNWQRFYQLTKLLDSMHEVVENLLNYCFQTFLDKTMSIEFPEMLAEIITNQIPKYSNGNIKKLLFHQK
How it was run: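 Quantitative HTS using CellSensor MMTV-bla HeLa cells in charcoal/dextran-treated serum; compounds tested up to 92 uM. After 18 h at 37 C, CCF4 dye reported reporter induction.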

[7] = biological target: Glucocorticoid receptor (Homo sapiens) (UniProt P04150); test: qHTS assay for small molecule antagonists of glucocorticoid receptor signaling (AID 588533; active = well fitted inhibition curve with a large enough effect in the signal ratio, with a control signal flat, not every such curve was filed as active; the % refers to the signal ratio;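 note: cells stimulated with 2 nM dexamethasone as agonist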); conditions: HeLa MMTV-bla, GRE beta-lactamase ratio, antagonist mode, 18 h; series mostly up to 76.8 µM
How it was run: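 Antagonist-mode qHTS: compound titrations added to GRE-bla HeLa cells, then dexamethasone 2 nM final; 18 h, 37 C. CCF4 FRET fluorescence normalized to dexamethasone and DMSO; IC50 from Hill fit.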

[8] = biological target: Peroxisome proliferator-activated receptor delta (Homo sapiens) (UniProt Q03181); test: qHTS assay for small molecule agonists of peroxisome proliferator-activated receptor delta signaling (AID 588534); conditions: HEK293T PPARdelta-UAS-bla, beta-lactamase ratio, 18 h; series mostly up to 76.7 µM
Sequence of Peroxisome proliferator-activated receptor delta (Homo sapiens) (Q03181 whole entry, looked up): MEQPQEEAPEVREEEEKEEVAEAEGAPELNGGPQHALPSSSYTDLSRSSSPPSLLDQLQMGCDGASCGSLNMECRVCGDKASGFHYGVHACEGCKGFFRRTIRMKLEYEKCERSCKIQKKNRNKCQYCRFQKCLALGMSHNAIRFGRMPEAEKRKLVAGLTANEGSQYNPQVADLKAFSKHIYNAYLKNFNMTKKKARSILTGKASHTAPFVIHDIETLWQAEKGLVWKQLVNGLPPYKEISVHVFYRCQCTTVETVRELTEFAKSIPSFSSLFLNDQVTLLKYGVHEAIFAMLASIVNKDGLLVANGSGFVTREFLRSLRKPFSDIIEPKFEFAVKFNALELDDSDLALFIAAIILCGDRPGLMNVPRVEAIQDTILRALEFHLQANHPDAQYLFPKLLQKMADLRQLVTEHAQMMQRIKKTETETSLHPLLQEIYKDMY
How it was run: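 Fluorescence from CCF4 substrate cleavage by beta-lactamase reporter, read 2 hrs at RT, measured agonist activity. Compounds were tested with 18 hrs exposure at 37 C. Concentration-response data fitted to Hill equation.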

[9] = qHTS assay for small molecule antagonists of peroxisome proliferator-activated receptor delta signaling (AID 588535; active = well fitted inhibition curve with a large enough effect in the signal ratio, with a control signal flat, not every such curve was filed as active; the % refers to the signal ratio;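 for max response: cells co-treated with a PPAR-delta agonist as stimulator during compound exposure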); conditions: HEK293T PPARd-UAS-bla, beta-lactamase FRET ratio, 18 h; 460 nm channel
How it was run: (§1)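 HEK293T PPAR-delta-UAS-bla cells, 4000/well, 2% charcoal/dextran FBS; 5 h 37 C; cpd titration; 18 h 37 C; CCF4 2 h RT; FI 460/530 nm; Hill fit → IC50, efficacy.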

[10] = biological target: Peroxisome proliferator-activated receptor delta (Homo sapiens) (UniProt Q03181); test: as above; conditions: HEK293T PPARd-UAS-bla, beta-lactamase FRET ratio, 18 h; series mostly up to 76.7 µM
How it was run: as §1

[11] = biological target: Peroxisome proliferator-activated receptor gamma (Homo sapiens) (UniProt P37231); test: qHTS assay for small molecule antagonists of peroxisome proliferator-activated receptor gamma signaling (AID 588537; active = well fitted inhibition curve with a large enough effect in the signal ratio, with a control signal flat, not every such curve was filed as active; the % refers to the signal ratio;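 note: reporter cells co-stimulated with 50 nM rosiglitazone agonist during compound treatment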); conditions: HEK293 PPARg-UAS-bla, beta-lactamase ratio, antagonist mode; series mostly up to 76.8 µM
Sequence of Peroxisome proliferator-activated receptor gamma (Homo sapiens) (P37231 whole entry, looked up): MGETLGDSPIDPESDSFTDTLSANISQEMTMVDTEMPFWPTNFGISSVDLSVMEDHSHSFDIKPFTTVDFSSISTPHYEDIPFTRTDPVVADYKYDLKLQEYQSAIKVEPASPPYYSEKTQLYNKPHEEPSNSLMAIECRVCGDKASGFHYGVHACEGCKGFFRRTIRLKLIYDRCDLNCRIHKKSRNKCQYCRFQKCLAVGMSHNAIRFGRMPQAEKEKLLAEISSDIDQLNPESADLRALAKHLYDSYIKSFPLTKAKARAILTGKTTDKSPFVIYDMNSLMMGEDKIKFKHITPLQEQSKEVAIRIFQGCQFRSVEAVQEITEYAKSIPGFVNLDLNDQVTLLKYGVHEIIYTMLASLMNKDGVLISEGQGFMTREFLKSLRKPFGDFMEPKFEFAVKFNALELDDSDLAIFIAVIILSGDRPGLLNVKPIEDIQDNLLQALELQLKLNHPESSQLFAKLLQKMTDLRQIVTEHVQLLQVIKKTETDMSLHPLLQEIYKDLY
How it was run: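 Antagonist mode, beta-lactamase reporter in HEK293; charcoal/dextran FBS 1%; 3000 cells/well, 37 C 6-6.5 h; cpd titration + rosiglitazone 50 nM final, 16 h 37 C; CCF4, 2 h RT; 460/530 nm; Hill fit → IC50, efficacy.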

[12] = qHTS assay for small molecule agonists of the antioxidant response element (ARE) signaling pathway (AID 651741; active = well fitted activation curve with a large enough effect in the signal ratio; the % refers to the signal ratio); conditions: HepG2 ARE-bla reporter, beta-lactamase FRET ratio, 16 h; series mostly up to 96 µM
How it was run: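 Quantitative HTS in HepG2 cells stably expressing an ARE-beta-lactamase reporter; 16 h compound exposure at 37 C, followed by 2 h room-temperature incubation with LiveBLAzer B/G FRET substrate and fluorescence measurement.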

[13] = qHTS assay for small molecule antagonists of the retinoid-related orphan receptor gamma (ROR-gamma) signaling pathway - cell viability counter screen (AID 720652; active = well fitted curve in the direction sought with a large enough effect in the repeat runs; an effect the other way counts as inactive or inconclusive;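 note: compound exposure lasted 16 hr before ATP read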); conditions: RORgamma reporter cell line viability counter screen; series mostly up to 92.2 µM
How it was run: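 Luminescence from CellTiter-Glo after 30 min at room temperature reported cellular ATP as the cytotoxicity measure. Cells were the CHO reporter line with doxycycline-induced ROR-gamma expression, exposed to compound for 16 hr at 37 C.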

[14] = biological target: Estrogen receptor (Homo sapiens) (UniProt P03372); test: qHTS assay for small molecule agonists of estrogen receptor alpha signaling (AID 588514); conditions: ER-alpha-UAS-bla HEK293, beta-lactamase ratio, 18 h; series mostly up to 76.8 µM; note: nearly all actives have a fitted effect of over 70% in size
Sequence of Estrogen receptor (Homo sapiens) (P03372 whole entry, looked up): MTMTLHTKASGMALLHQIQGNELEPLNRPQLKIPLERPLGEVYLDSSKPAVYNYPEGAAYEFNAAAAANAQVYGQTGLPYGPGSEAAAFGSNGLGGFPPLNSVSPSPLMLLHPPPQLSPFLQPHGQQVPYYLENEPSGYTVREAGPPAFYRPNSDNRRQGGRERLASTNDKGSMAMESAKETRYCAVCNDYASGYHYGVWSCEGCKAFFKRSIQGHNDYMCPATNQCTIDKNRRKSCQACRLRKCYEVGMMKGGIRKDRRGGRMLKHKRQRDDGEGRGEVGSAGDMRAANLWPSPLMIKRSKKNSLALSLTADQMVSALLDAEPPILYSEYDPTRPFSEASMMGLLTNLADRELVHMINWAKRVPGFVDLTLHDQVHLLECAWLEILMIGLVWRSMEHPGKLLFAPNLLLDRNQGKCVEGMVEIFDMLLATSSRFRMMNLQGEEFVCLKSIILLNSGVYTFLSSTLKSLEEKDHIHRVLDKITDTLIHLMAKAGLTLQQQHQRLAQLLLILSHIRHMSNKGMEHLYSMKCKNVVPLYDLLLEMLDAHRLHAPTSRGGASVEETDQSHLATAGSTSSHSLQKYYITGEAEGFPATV
How it was run: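 Cells were plated at 5000/well, incubated 4 hrs at 37 C, dosed with compound titration series, incubated 18 hrs at 37 C, loaded with CCF4 dye for 2 hrs at RT, then fluorescence was read.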

[15] = biological target: Peroxisome proliferator-activated receptor gamma (Homo sapiens) (UniProt P37231); test: qHTS assay for small molecule agonists of peroxisome proliferator-activated receptor gamma signaling (AID 588536; active = well fitted curve in the direction sought with a large enough effect in the signal ratio, with a control signal flat, not every such curve was filed as active; the % refers to the signal ratio); conditions: HEK293 PPARg-UAS-bla, beta-lactamase ratio, 16 h, percent of rosiglitazone response, DMSO as zero; series mostly up to 76.7 µM
How it was run: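 PPAR-gamma-UAS-bla HEK293 cells in medium with 1% charcoal/dextran-treated FBS were exposed to compounds for 16 h at 37 C. Beta-lactamase activity was read with CCF4 substrate (405 nm excitation, 460/530 nm emission).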

[16] = biological target: Mitogen-activated protein kinase 10 (Mus musculus) (UniProt Q61831); test: JNK3 AlphaScreen Assay (AID 530; active = well fitted curve in either direction with a large enough effect, not every such curve was filed as active;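 note: kinase came from lysate of stimulated human HepG2 cells; signal reports phosphorylation of biotinylated GST-cJun 1-79 at Ser73 with 10 µM ATP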); conditions: JNK3 lysate, c-Jun phosphorylation; series mostly up to 57.1 µM
How it was run: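 Compound titrations were preincubated 15 minutes at room temperature with substrate, antibody and pre-activated JNK3-containing HepG2 lysate. Reactions were started with 10 uM ATP and stopped with EDTA-containing bead buffer for AlphaScreen detection.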

[17] = biological target: Vitamin D3 receptor (Homo sapiens) (UniProt P11473); test: qHTS assay for small molecule antagonists of vitamin D receptor signaling (AID 588541); conditions: HEK293T VDR-UAS-bla, beta-lactamase ratio, antagonist mode; series mostly up to 76.7 µM;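 note: receptor activated by calcitriol during compound treatment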
Sequence of Vitamin D3 receptor (Homo sapiens) (P11473 whole entry, looked up): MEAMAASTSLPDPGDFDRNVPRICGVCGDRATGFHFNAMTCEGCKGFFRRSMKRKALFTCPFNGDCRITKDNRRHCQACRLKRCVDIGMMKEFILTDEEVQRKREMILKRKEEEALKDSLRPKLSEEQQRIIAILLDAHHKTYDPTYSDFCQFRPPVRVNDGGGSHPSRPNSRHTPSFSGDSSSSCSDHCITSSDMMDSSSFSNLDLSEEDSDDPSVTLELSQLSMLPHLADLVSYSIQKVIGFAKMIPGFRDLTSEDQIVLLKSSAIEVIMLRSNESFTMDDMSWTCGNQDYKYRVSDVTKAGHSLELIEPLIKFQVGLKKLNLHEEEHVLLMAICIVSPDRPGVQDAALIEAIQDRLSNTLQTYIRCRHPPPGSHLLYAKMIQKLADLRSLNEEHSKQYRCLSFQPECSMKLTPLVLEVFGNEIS
How it was run: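 Antagonist-mode beta-lactamase reporter assay: HEK293T VDR-UAS-bla cells were exposed to titrated compound alongside 1-alpha,25-dihydroxyvitamin D3 at 3 nM final for 16 h. Values were normalized to the 50 nM agonist control and DMSO basal, with IC50 and efficacy from Hill equation fits.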

[18] = biological target: Vitamin D3 receptor (Homo sapiens) (UniProt P11473); test: qHTS assay for small molecule agonists of vitamin D receptor signaling (AID 588543); conditions: HEK293T VDR-UAS-bla, beta-lactamase ratio, 16 h; series mostly up to 76.8 µM
How it was run: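 Measured: β-lactamase reporter activity (CCF4, 405 nm excitation, 460/530 nm emission) in HEK293T VDR-UAS-bla cells after 16 h compound exposure at 37 °C. Normalization against 50 nM 1α,25-dihydroxyvitamin D3 and DMSO; Hill-fit EC50.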

[19] = biological target: Bile acid receptor (Homo sapiens) (UniProt Q96RI1); test: qHTS assay for small molecule agonists of farnesoid X receptor signaling (AID 588527); conditions: HEK293T FXR-UAS-bla, beta-lactamase ratio, 16 h; stronger effect = higher value
Sequence of Bile acid receptor (Homo sapiens) (Q96RI1 whole entry, looked up): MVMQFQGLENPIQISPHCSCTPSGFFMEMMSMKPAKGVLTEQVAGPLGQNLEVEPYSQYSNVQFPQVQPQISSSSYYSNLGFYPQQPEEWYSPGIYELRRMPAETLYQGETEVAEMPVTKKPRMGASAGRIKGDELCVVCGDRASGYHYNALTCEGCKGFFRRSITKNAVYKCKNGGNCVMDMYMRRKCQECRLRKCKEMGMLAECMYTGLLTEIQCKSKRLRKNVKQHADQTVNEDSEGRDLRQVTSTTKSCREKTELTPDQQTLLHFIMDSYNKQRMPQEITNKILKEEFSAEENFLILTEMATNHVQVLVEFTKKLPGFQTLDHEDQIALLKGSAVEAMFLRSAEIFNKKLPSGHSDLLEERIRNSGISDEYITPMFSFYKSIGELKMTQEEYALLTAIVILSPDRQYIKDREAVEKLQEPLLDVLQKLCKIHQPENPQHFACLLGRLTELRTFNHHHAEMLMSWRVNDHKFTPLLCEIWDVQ
How it was run: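 FXR-UAS-bla HEK293T, 10% dialyzed FBS; cpds up to 92 uM titration, 16 h 37 C; CCF4 dye 2 h RT; fluorescence. Normalized to chenodeoxycholic acid 100 uM (100%) and DMSO (0%); Hill fit gives EC50, efficacy.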

[20] = qHTS assay for small molecule activators of the nuclear factor-kappa B (NF-kB) signaling pathway (AID 651749; active = well fitted activation curve with a large enough effect in the signal ratio; the % refers to the signal ratio); conditions: NF-kB-bla ME-180 cells, beta-lactamase FRET ratio, 16 h; stronger effect = higher value
How it was run: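 Readout: beta-lactamase reporter driven by an NF-kB response element, detected fluorescently as loss of FRET. Cells were the ME-180 line, treated 16 hr at 37C with pin-transferred compound.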

CCOP(=S)(OCC)SCCSCC
Potency [1]: > 92 µM (inactive) | Potency [2]: > 92 µM (inactive) | Potency [3]: inactive | Potency [4]: inactive | Potency [5]: inactive | activation [6]: 13.6% (inactive) | outcome [7]: inactive | outcome [8]: inactive | max response [9]: -12.4% and 3.79% | outcome [10]: inactive | Potency [11]: inactive | Potency [12]: inactive | Potency [13]: inactive

O=[N+]([O-])CCO
Potency [1]: > 92 µM (inactive) | Potency [2]: > 92 µM (inactive) | Potency [3]: inactive | Potency [4]: inactive | Potency [14]: inactive | activation [6]: -6.62% (inactive) | outcome [7]: inactive | outcome [15]: inactive | Potency [13]: inactive

CCNCC
Potency [2]: > 92 µM (inactive) | Potency [16]: inactive | Potency [5]: inactive | activation [6]: 0.672% (inactive) | outcome [7]: inactive | outcome [8]: inactive | max response [9]: 21.4% | outcome [10]: inactive | outcome [15]: inactive | Potency [11]: inactive | outcome [17]: inactive | Potency [12]: inactive

CC(Cl)CCl (stereo unspecified)
Potency [2]: > 92 µM (inactive) | Potency [16]: inactive | Potency [3]: inactive | Potency [4]: inactive | Potency [5]: inactive | Potency [14]: inactive | activation [6]: 4.13% (inactive) | outcome [7]: inactive | outcome [8]: inactive | outcome [17]: inactive | outcome [18]: inactive | Potency [12]: inactive | Potency [13]: inactive

ClCc1ccccn1
Potency [2]: > 92 µM (inactive) | Potency [3]: inactive | Potency [4]: inactive | Potency [5]: inactive | Potency [14]: inactive | activation [6]: 7.32% (inactive) and 6.72% (inactive) | outcome [7]: inactive | outcome [8]: inactive | max response [9]: 3.34% | outcome [10]: inactive | outcome [15]: inactive | Potency [11]: inactive | outcome [17]: inactive | outcome [18]: inactive | Potency [12]: inactive | Potency [13]: inactive

[O-][Cl+2]([O-])O
Potency [2]: > 92 µM (inactive) | Potency [16]: inactive | Potency [4]: inactive | Potency [5]: inactive | Potency [14]: inactive | activation [19]: -2.85% (inactive) | outcome [15]: inactive | outcome [18]: inactive | Potency [12]: inactive | activation [20]: -0.919% (inactive) | Potency [13]: inactive

CCOP(=O)(OCC)OCC
Potency [2]: > 92 µM (inactive) | Potency [16]: inactive | Potency [3]: inactive | Potency [4]: inactive | Potency [5]: inactive | activation [6]: 4.27% (inactive) and 16.4% (inactive) | outcome [7]: inactive | max response [9]: 8.93% and -1.46% | outcome [10]: inactive | outcome [15]: inactive | Potency [11]: inactive | outcome [17]: inactive | outcome [18]: inactive | Potency [12]: inactive | Potency [13]: inactive

Cl/C=C\Cl
Potency [1]: > 92 µM (inactive) | Potency [3]: inactive | Potency [14]: inactive | activation [6]: 16.7% (inactive) | outcome [7]: inactive | outcome [8]: inactive | max response [9]: -22.4% | outcome [10]: inactive | outcome [17]: inactive | outcome [18]: inactive | activation [20]: 0.0953% (inactive) | Potency [13]: inactive
